Experimental data: PubChem BioAssay AID1948 (National Center for Advancing Translational Sciences (NCATS), 2009)
In all, about 110,000 compounds went through this assay and about 20 (0.02%) were called active. Entries that show only a call come without a potency. Not shown: some 2% with an inconclusive outcome. Calls come from the whole dose curve; as a rule, active = well fitted activation curve with a large enough effect; inconclusive = small, poorly fitted or top-dose-only effect; inactive = no such curve, though single readings can be large or run the other way. The full list was thinned out, with actives kept by preference.

Assay: qHTS Assay for Compounds that Induce Erasure of Genomic Imprints
Conditions: mouse ES Peg3-LacZ reporter, beta-gal luminescence, 40 h; series mostly up to 10.9 µM
Text: qHTS Assay for Compounds that Induce Erasure of Genomic Imprints NIH Chemical Genomics Center [NCGC] NIH Molecular Libraries Screening Centers Network [MLSCN] Assay Submitter (PI): JEFFRIES, SEAN, NCGC, University of Cambridge NCGC Peg3 Imprinting Assay Overview Genomic imprinting is the epigenetic process whereby genes are expressed in a parent of origin fashion. […] Unlike some forms of epigenetic silencing that can be overcome by overexpression of transcription factors, genomic imprinting stably represses the expression of one allele despite potentially high levels of expression from the other allele. […] During mouse embryonic day 11.5 imprints are erased in PGCs so that sex specific imprints can be reestablished during gametogenesis. Embryonic germ (EG) cells can be derived from developing PGCs at embryonic day 11.5 and these cells often lack genomic imprints. […] Embryonic stem (ES) cells are a cell type similar to EG cells in phenotype and transcriptional profile, yet ES cells maintain genomic imprints. This similarity between ES and EG cells prompted us to use ES cells to look for factors which could induce imprint erasure. To investigate the stability of genomic imprinting, ES cells were derived from mice with an insertion of a LacZ-Neomycin reporter construct in the Peg3 locus. Peg3 is an imprinted locus where gene expression is restricted to the paternal allele. […] Using LacZ expression we are able to monitor the state of the Peg3 imprint. In order to dissect the mechanisms involved in imprint erasure using a forward chemical genetics approach we developed a cell based phenotype assay using an endogenous silence imprinted locus. This assay utilizes maternally inherited Peg3LacZ-Neo ES cells by monitoring the LacZ expression from the normally silent Peg3 allele. To facilitate screening, high-density feeder-free ES cell culture has been optimized so that ES cells can be grown in 1536 for over four days without feeding or washes. The assay uses a luminescence based read out for LacZ activity and is a homogenous assay optimal for HTS.
NCGC Peg3 Imprinting Assay Protocol Summary ES cell lines were derived from blastocysts taken from Peg3LacZ-Neo x129 matings. Lines were sexed and genotyped for the Peg3LacZ-Neo allele. Female cells carrying the reporter allele were used in this study. Cells were derived on a layer of mouse embryonic fibroblasts and passaged multiple times before switching to feeder free culture. Cells were maintained feeder free on gelatin coated dishes in DMEM/F12 media supplemented with 15% FBS, 2mM L-glutamine, 100 units/ml penicillin, 100ug/ml streptomycin, 0.1mM MEM nonessential amino acids, 1mM sodium pyruvate, 0.1% sodium bicarbonate, 0.1mM 2-Mercaptoethanol, and 400 units/ml leukemia inhibitory factor (LIF) at 37C with 5% CO2. The assay was performed in 1536-well format. A single luminescence read was taken at the end of the assay and the data was normalized by plate to internal negative controls. Maximum efficacy and AC50 values were calculated from dose-response data using the standard Hill equation. 1536 well plates were filled with 0.5ul of 0.1% gelatin per well, spun down and incubated for at least 30 min at 37C. The ES cells were then trypsini Peg3 1536-well assay protocol: (1)Plate 0.5ul/well 0.1% gelatin in white tissue culture treated 1536-well plates, spin and incubate at 37C for at least 30 min. (2)Add 5ul/well (300 cells) of ES cell suspension from freshly trypsinized cells and incubate at 37C, 5% CO2 for 40 hours. (3)Add 5ul/well of freshly prepared BetaGlo solution and incubate at room temperature for 5 minutes. (4)Read luminescence on the ViewLux plate reader. Keywords Genomic Imprinting, Germ Cells, Embryonic Stem Cell, DNA Methylation, Peg3, qHTS, NIH roadmap, NCGC
In the case of `CCc1nn(CC(=O)N2CCN(c3ccc(Cl)cc3)CC2)c(=O)c2cc3occc3n12`, the Potency is reported as “inactive”.
For `CCOCCCn1c(SCC(=O)Nc2ccc(CC)cc2)nc2ccccc2c1=O`, the Potency was “inactive”.
For `COc1ccc(Br)cc1C1CC(=O)Nc2c1c(C)nn2-c1nc(C)cc(C)n1` (stereo not drawn), the Potency was “inactive”.
With `CC(=O)Nc1cc(C(=O)NCc2ccc(F)cc2Cl)ccc1Sc1ccc(Cl)cc1` the Potency was “inactive”.
With `CCc1ccc(NC(=O)c2sc3nc4c(cc3c2N)CN(CC)CC4)cc1` the Potency was “inactive”.
For `COc1ccc(Cn2cc(C(=O)c3ccc(C)cc3)c(=O)c3cc(OC)c(OC)cc32)cc1`, the Potency was “inactive”.
With `Cc1cc(NS(=O)(=O)c2ccc(NC(=O)c3ccccc3C)cc2)nc(C)n1` the Potency was “inactive”.
With `COc1ccc(C(=O)Nc2cccc(C(=O)OCc3cc(=O)n4c5c(sc4n3)CCCC5)c2)cc1` the Potency was “inactive”.
With `CC1CCC2(CC1)N=C(c1ccccc1)C(=O)N2CC(=O)Nc1ccc(F)c(Cl)c1` (stereo not drawn) the Potency was “inactive”.
For `Fc1ccc(CSc2nc(NCc3ccccc3)c3ccccc3n2)cc1`, the Potency was “inactive”.
For `Cc1cccc(CSc2nc3ccncc3n2Cc2ccc(C(=O)O)cc2)c1`, the Potency was “inactive”.
In the case of `O=c1c(=O)n(Cc2c(F)cccc2Cl)ccn1Cc1ccccc1`, the Potency is reported as “inactive”.
With `Cn1cc(S(=O)(=O)N2CCCCCC2)cc1C(=O)N1CCN(c2ccc(F)cc2)CC1` the Potency was “inactive”.
With `CCc1nnc(SCc2c(F)cccc2Cl)c2cc3sccc3n12` the Potency was “inactive”.
In the case of `O=C(C1CCC(Cn2c(=O)c3sccc3n(Cc3ccccc3F)c2=O)CC1)N1CCCCC1` (stereo not drawn), the Potency is reported as “inactive”.
With `CCC(=O)Nc1c(C(=O)N2CCN(c3ccc(F)cc3)CC2)oc2ccccc12` the Potency was “inactive”.
In the case of `COc1ccc2c(c1)C=C(C(=O)NCc1cc(Br)ccc1OC)CO2`, the Potency is reported as “inactive”.
With `CCc1cnc2c(c1SCC(=O)N1CCC(C)CC1)c(=O)n(C)c(=O)n2C` the Potency was “inactive”.
For `O=C(Nc1ccc2nc(SCCOc3ccccc3)sc2c1)c1ccco1`, the Potency was “inactive”.
For `COc1ccc(C(=O)c2oc3ccccc3c2NC(=O)COc2cccc(C)c2)cc1`, the Potency was “inactive”.
For `CCc1ccc(NC(=O)c2cc3c(=O)n(Cc4cccnc4)ccc3nc2C)cc1`, the Potency was “inactive”.
In the case of `COc1ccc(CCn2cc3c(c2-c2ccc(Br)cc2)c(=O)n(C)c(=O)n3C)cc1OC`, the Potency is reported as “inactive”.
With `COc1ccc(OC)c(NC(=O)CN2CCCN(Cc3cc(C)ccc3C)S2(=O)=O)c1` the Potency was “inactive”.
For `CCOc1cc(C2C(C(=O)OC)=C(C)NC3=C2C(=O)c2ccccc23)ccc1O` (stereo not drawn), the Potency was “inactive”.
With `O=C(CSc1nc(Nc2ccc(F)c(F)c2)c2ccccc2n1)c1ccc(Cl)cc1` the Potency was “inactive”.
In the case of `Cc1ccc(C(=O)Nc2ccc(C(=O)O)cc2)cc1S(=O)(=O)Nc1ccccc1`, the Potency is reported as “inactive”.
In the case of `CCOc1ccc(CCNC(=O)Cn2nc(CC)n3c(cc4sc(CC)cc43)c2=O)cc1OCC`, the Potency is reported as “inactive”.
For `CCN(CC)CCNC(=O)Cn1ncc2c3ccccc3n(Cc3ccccc3C)c2c1=O`, the Potency was “inactive”.
With `Cc1ccc2nc(COc3ccccc3NC(=O)Nc3ccc(F)c(Cl)c3)cc(=O)n2c1` the Potency was “inactive”.
In the case of `CCCN(C(=O)Cn1cc(S(=O)(=O)N2CCN(c3ccccc3F)CC2)c2ccccc2c1=O)c1cccc(C)c1`, the Potency is reported as “inactive”.
In the case of `CCOc1ccccc1NC(=O)Cn1c(=O)n(-c2cccc(C)c2)c(=O)c2c1c1cc(OC)ccc1n2C`, the Potency is reported as “inactive”.
In the case of `COc1ccc(OC)c(CNC(=O)CN2C(=O)CCn3nc(-c4cn(C)c5ccccc45)cc32)c1`, the Potency is reported as “inactive”.
In the case of `Cc1c(Cl)cccc1NC(=O)C(=O)NCCc1csc2nc(-c3ccccc3F)nn12`, the Potency is reported as “inactive”.
For `CCOC(=O)c1cnc2c(C)cc(C)cc2c1Nc1ccc(N2CCOCC2)cc1`, the Potency was “inactive”.
With `Cc1cc(Cl)ccc1OCC(=O)N(Cc1ccc(N(C)C)cc1)C1CCS(=O)(=O)C1` (stereo not drawn) the Potency was “inactive”.
With `CCc1cccc(NC(=O)CSc2nccn2C)c1` the Potency was “inactive”.
In the case of `CCOc1ccc(OCC)c(NC(=O)c2c(C)nn(-c3ccccc3)c2-n2cccc2)c1`, the Potency is reported as “inactive”.
For `CN1c2ccc(Cl)cc2-c2nc(SCC(=O)Nc3cc(F)ccc3F)ncc2S1(=O)=O`, the Potency was “inactive”.
In the case of `COc1cc(C(=O)Nc2ccc(OCc3cc(=O)n4ccc(C)cc4n3)cc2)cc(OC)c1OC`, the Potency is reported as “inactive”.
For `COc1ccc(S(=O)(=O)NCC(c2ccc(N(C)C)cc2)N2CCCC2)cc1` (stereo not drawn), the Potency was “inactive”.
In the case of `Cc1cccn2c(=O)c(C(=O)NC(C)c3ccccc3)cnc12` (stereo not drawn), the Potency is reported as “inactive”.
With `COc1ccc(Cc2nc3ccc(C(=O)NCc4ccccc4C)cc3o2)cc1` the Potency was “inactive”.
In the case of `COc1ccc(OCc2ccc(-c3nc(C#N)c(N4CCN(c5ccccc5)CC4)o3)o2)cc1`, the Potency is reported as “inactive”.
With `COc1ccccc1CNS(=O)(=O)c1cc(Br)cc2c1N(C(C)=O)C(C)C2` (stereo not drawn) the Potency was “inactive”.
In the case of `CCN1CCN(c2cc(C)c3cc(NC(=O)c4cc(Cl)ccc4OC)ccc3n2)CC1`, the Potency is reported as “inactive”.
For `COc1cc(OC)cc(-c2nc3nc(C)c(CCC(=O)Nc4ccc(C)cc4)c(C)n3n2)c1`, the Potency was “inactive”.
In the case of `CCOc1ccc(OCC)c(NC(=O)c2cc(C)nc3c2c(C)nn3-c2cccc(Cl)c2C)c1`, the Potency is reported as “inactive”.
With `COc1ccc(OC)c(NC(=O)CSC2=Nc3ccccc3C3=NC(CC(=O)NCc4ccc(F)cc4)C(=O)N23)c1` (stereo not drawn) the Potency was “inactive”.
